Measurements: PubChem BioAssay (Tox21)
Inconclusive results are not listed. The source made the active and inactive calls. Unless noted, calls come from the whole dose curve; as a rule, active = well fitted curve in the direction sought with a large enough effect in the repeat runs; inconclusive = weak or mixed curves; inactive = no such curve, though single readings can be large; an effect the other way counts as inactive or inconclusive.

Tests used:
[1] = qHTS assay to identify small molecule agonists of the peroxisome proliferator-activated receptor delta (PPARd) signaling pathway - cell viability counter screen (AID 743211); note: nearly all actives have a fitted effect of over 55% in size
In short: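 Following 5 h plating at 37 C and 5% CO2, PPARd UAS-bla HEK293H cells took up test compounds for 17 h. Viability was quantified by luminescence 30 min after CellTiter-Glo addition at room temperature.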

[2] = qHTS assay to identify small molecule antagonists of the peroxisome proliferator-activated receptor delta (PPARd) signaling pathway - cell viability counter screen (AID 743213); note: nearly all actives have a fitted effect of over 50% in size
In short: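 Cytotoxicity counter screen: CellTiter-Glo luminescence read 30 min after addition, in the same wells as the reporter assay. There, PPARd UAS-bla HEK293H cells (3000/well) were treated 17 h at 37 C with compound and 300 nM L165041.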

[3] = qHTS assay to identify small molecule agonists of the farnesoid-X-receptor (FXR) signaling pathway - cell viability counter screen (AID 743218); note: nearly all actives have a fitted effect of over 45% in size
In short: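 HEK 293T FXR-bla cells; 5 h pre-incubation, 16 h compound exposure at 37 C; LiveBLAzer substrate 2 h RT, then CellTiter-Glo 30 min RT, luminescence.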

[4] = qHTS assay to identify small molecule antagonists of the farnesoid-X-receptor (FXR) signaling pathway - cell viability counter screen (AID 743221; active = well fitted cell-killing curve with a large enough effect in the repeat runs, not every such curve was filed as active; note: nearly all actives have a fitted effect of over 50% in size)
In short: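 Compound effects on cell number were measured as CellTiter-Glo luminescence in HEK 293T cells expressing FXR-UAS-bla, after 16 h at 37 C with 50 uM CDCA (final).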

[5] = target: Vitamin D3 receptor (Homo sapiens) (UniProt P11473); experiment: qHTS assay to identify small molecule agonists of the vitamin D receptor (VDR) signaling pathway (AID 743222; calls by dose curve)
Sequence of Vitamin D3 receptor (Homo sapiens) (P11473 whole entry, looked up): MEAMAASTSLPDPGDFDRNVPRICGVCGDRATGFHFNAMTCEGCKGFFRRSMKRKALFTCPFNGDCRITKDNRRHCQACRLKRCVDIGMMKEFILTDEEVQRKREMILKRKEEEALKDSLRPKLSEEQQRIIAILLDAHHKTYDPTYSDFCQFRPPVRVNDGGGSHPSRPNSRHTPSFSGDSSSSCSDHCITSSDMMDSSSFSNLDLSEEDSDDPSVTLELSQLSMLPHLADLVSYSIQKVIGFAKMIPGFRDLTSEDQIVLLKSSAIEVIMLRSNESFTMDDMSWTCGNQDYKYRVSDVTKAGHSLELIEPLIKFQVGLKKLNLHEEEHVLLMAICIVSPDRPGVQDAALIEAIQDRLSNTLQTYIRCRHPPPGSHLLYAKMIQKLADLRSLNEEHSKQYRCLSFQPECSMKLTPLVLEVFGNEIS
In short: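 VDR-bla cells, 2,000/well; 4 h preincubation 37C; cpd (DMSO) 16 h; LiveBLAzer B/G substrate 2 h RT; fluorescence intensity read.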

[6] = target: Vitamin D3 receptor (Homo sapiens) (UniProt P11473); experiment: qHTS assay to identify small molecule antagonists of the vitamin D receptor (VDR) signaling pathway (AID 743223; active = well fitted inhibition curve with a large enough effect in the signal ratio in the repeat runs, not every such curve was filed as active; the % refers to the signal ratio)
In short: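 Beta-lactamase activity in VDR-bla cells is measured by FRET substrate fluorescence (2 h, room temperature) after cells spend 16 h at 37C with test compound and 3 nM final 1alpha,25-dihydroxyvitamin D3.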

[7] = qHTS assay to identify small molecule agonists of the vitamin D receptor (VDR) signaling pathway - cell viability counter screen (AID 743224); note: series mostly up to about 63 µM; nearly all actives have a fitted effect of over 50% in size
In short: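 Luminescence from CellTiter-Glo, read after 30 min at room temperature, reports viability of VDR-bla cells treated with compounds for 16 h at 37C in the wells used for the beta-lactamase FRET read.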

[8] = qHTS assay to identify small molecule antagonists of the vitamin D receptor (VDR) signaling pathway - cell viability counter screen (AID 743225); note: nearly all actives have a fitted effect of over 50% in size
In short: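 In this counter screen, VDR-bla HEK 293T cells receive test compound plus 3 nM final calcitriol for 16 h at 37C. Room-temperature steps of 2 h with the beta-lactamase substrate, then 30 min with CellTiter-Glo, precede the luminescence read.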

[9] = qHTS assay to identify small molecule agonists of the NFkB signaling pathway (AID 1159509; active = well fitted curve in the direction sought with a large enough effect in the signal ratio in the repeat runs, not every such curve was filed as active; the % refers to the signal ratio; note: series mostly up to about 61 µM)
In short: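 ME-180 NFkB-bla, 2,000 cells/well, overnight plating; cpd pinned in DMSO, 5 h 37 C; B/G FRET substrate 1.5 h RT; ex 405, em 460/530 nm.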

[10] = qHTS assay to identify small molecule agonists of the NFkB signaling pathway - cell viability counter screen (AID 1159515; calls by dose curve; note: series mostly up to about 61 µM; nearly all actives have a fitted effect of over 55% in size)
In short: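 Luminescence from CellTiter-Glo (30 min, room temperature) gives viability, measured in the same wells as the beta-lactamase reporter read. Cells were NFkB-bla ME-180, 2,000 per well, treated 5 hr with compounds.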

[11] = qHTS assay to identify small molecule agonists of the endoplasmic reticulum stress response signaling pathway (AID 1159516; active = well fitted activation curve with a large enough effect in the signal ratio in the repeat runs, not every such curve was filed as active; the % refers to the signal ratio)
In short: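 Read-out is beta-lactamase cleavage of a FRET substrate (405 nm excitation; 460 and 530 nm emissions) in ESRE-bla HeLa cells after a 5 hr compound exposure at 37 C. Substrate incubation ran 2 hr at room temperature.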

[12] = qHTS assay to identify small molecule agonists of the endoplasmic reticulum stress response signaling pathway - cell viability counter screen (AID 1159517; calls by dose curve)
In short: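 CellTiter-Glo was added to wells already read for beta-lactamase FRET, and luminescence was recorded 30 min later. Cells: ESRE-bla HeLa, 1,500 per well, compound exposure 5 hr at 37 C.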

[13] = qHTS assay to identify small molecule antagonists of the retinoid-related orphan receptor gamma (ROR-gamma) signaling pathway - cell viability counter screen (AID 1159520); note: nearly all actives have a fitted effect of over 50% in size
In short: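 Tet-on ROR gamma CHO cells (1,000/well) were plated 4 hr, given compounds in DMSO for 2 hr at 37 C, then induced with 1 uM final doxycycline for 16 hr. Viability was read as ATP by CellTiter-Glo luminescence after 30 min.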

[14] = target: Nuclear receptor ROR-gamma (Homo sapiens) (UniProt P51449); experiment: qHTS assay to identify small molecule antagonists of the retinoid-related orphan receptor gamma (ROR-gamma) signaling pathway (AID 1159521; note: nearly all actives have a fitted effect of over 50% in size; note: potency is the fitted concentration of half-maximal effect)
In short: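 Screening format: cell-based luciferase reporter in CHO cells with doxycycline-inducible RORγ. Compound pre-exposure lasts 2 h, doxycycline is 1 uM final, induction runs 16 h at 37 C, and ONE-Glo luminescence is read.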

[15] = qHTS assay to identify small molecule agonists of the AP-1 signaling pathway - cell viability counter screen (AID 1159525; calls by dose curve; note: nearly all actives have a fitted effect of over 55% in size)
In short: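 ME-180 AP-1-bla, 2500 cells/well, Opti-MEM + 0.5% dialyzed FBS; overnight 37 °C; cpd 15-pt titration, 5 h 37 °C; CellTiter-Glo 30 min RT; luminescence read; normalised to TOAB and DMSO controls.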

[16] = target: Peroxisome proliferator-activated receptor delta (Homo sapiens) (UniProt Q03181); experiment: qHTS assay to identify small molecule agonists of the peroxisome proliferator-activated receptor delta (PPARd) signaling pathway (AID 743212; calls by dose curve)
Sequence of Peroxisome proliferator-activated receptor delta (Homo sapiens) (Q03181 whole entry, looked up): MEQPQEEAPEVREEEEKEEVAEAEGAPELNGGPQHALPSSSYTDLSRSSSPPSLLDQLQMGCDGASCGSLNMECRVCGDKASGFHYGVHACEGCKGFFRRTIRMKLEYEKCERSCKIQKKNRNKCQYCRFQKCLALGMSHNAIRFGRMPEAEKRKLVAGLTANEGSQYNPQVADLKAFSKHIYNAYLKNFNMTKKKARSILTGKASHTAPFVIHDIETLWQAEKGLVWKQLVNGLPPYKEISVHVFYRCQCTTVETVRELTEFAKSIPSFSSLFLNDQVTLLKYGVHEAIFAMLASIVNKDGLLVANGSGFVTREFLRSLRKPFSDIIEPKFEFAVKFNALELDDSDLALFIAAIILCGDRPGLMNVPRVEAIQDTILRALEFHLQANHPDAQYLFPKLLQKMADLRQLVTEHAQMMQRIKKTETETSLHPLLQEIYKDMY
In short: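 A PPARd-bla HEK293H line with beta-lactamase under an Upstream Activator Sequence is treated with compounds at 37 C. Substrate loading for 2 h at room temperature precedes the fluorescence measurement.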

[17] = target: Peroxisome proliferator-activated receptor delta (Homo sapiens) (UniProt Q03181); experiment: qHTS assay to identify small molecule antagonists of the peroxisome proliferator-activated receptor delta (PPARd) signaling pathway (AID 743215; active = well fitted inhibition curve with a large enough effect in the signal ratio in the repeat runs, not every such curve was filed as active; the % refers to the signal ratio;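 note: cells stimulated with agonist L165041 at 300 nM final during compound exposure; series mostly up to about 62 µM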)
In short: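 Read-out is beta-lactamase FRET fluorescence, measured 2 h after substrate addition at room temperature. Beforehand, UAS-bla HEK293H cells carrying the PPARd reporter were exposed to compounds with L165041 at 300 nM final for 17 h at 37 C.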

[18] = target: Bile acid receptor (Homo sapiens) (UniProt Q96RI1); experiment: qHTS assay to identify small molecule antagonists of the farnesoid-X-receptor (FXR) signaling pathway (AID 743217; active = well fitted inhibition curve with a large enough effect in the signal ratio in the repeat runs, not every such curve was filed as active; the % refers to the signal ratio)
Sequence of Bile acid receptor (Homo sapiens) (Q96RI1 whole entry, looked up): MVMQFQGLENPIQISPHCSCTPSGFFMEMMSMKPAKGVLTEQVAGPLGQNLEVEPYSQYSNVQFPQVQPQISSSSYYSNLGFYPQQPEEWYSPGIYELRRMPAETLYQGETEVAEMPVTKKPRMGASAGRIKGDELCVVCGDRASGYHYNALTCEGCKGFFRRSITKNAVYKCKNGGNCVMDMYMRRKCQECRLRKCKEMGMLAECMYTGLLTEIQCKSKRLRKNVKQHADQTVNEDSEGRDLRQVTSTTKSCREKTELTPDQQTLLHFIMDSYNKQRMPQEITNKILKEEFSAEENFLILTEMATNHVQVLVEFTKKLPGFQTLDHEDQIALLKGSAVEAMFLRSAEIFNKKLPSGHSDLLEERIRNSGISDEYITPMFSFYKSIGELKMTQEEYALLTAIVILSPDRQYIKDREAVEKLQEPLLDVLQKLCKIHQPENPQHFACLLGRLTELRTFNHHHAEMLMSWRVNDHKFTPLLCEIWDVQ
In short: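 HEK 293T FXR-UAS-bla, 5000 cells/well; compound + CDCA 50 uM final; 16 h, 37 °C; B/G FRET substrate 2 h RT; fluorescence.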

[19] = target: Bile acid receptor (Homo sapiens) (UniProt Q96RI1); experiment: qHTS assay to identify small molecule agonists of the farnesoid-X-receptor (FXR) signaling pathway (AID 743220; active = well fitted activation curve with a large enough effect in the signal ratio in the repeat runs, not every such curve was filed as active; the % refers to the signal ratio)
In short: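 Beta-lactamase reporter under UAS control in GeneBLAzer FXR HEK 293T cells (5000/well) measured with LiveBLAzer FRET substrate after 2 h at room temperature. Compound exposure lasted 16 h at 37C.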

Measured: Potency

CCOc1ccccc1N
active: [14] 54.1 µM
not listed: [16] | [17] | [18] | [19]
inactive: all other assays above

CC(C)=CCCC(C)CCOC=O (stereo not given)
not listed: [2] | [6] | [7]
inactive: all other assays above

CCC(=O)O[C@]1(C(=O)SCF)[C@H](C)C[C@H]2[C@@H]3C[C@H](F)C4=CC(=O)C=C[C@]4(C)[C@@]3(F)[C@@H](O)C[C@@]21C
not listed: [2] | [6] | [18] | [19]
inactive: all other assays above

CCN(CC)CC1CCCCN1CC(=O)N1c2ccccc2C(=O)Nc2cccnc21 (stereo not given)
not listed: [5] | [18]
inactive: all other assays above

CCCCCCCCCC#N
not listed: [5] | [6] | [7] | [18] | [19]
inactive: all other assays above

CC(=O)Oc1cc(C(C)C)c(OCCN(C)C)cc1C
not listed: [5] | [16] | [17] | [18] | [19]
inactive: all other assays above

O=C(CC(=O)C(F)(F)F)c1ccccc1
not listed: [4] | [18] | [19]
inactive: all other assays above

CC1CN(c2ccccc2)NC1=O (stereo not given)
not listed: [1] | [4] | [5] | [6] | [7] | [8]
inactive: all other assays above

Cc1c(-c2ccccc2)oc2c(C(=O)OCCN3CCCCC3)cccc2c1=O
not listed: [4] | [8] | [18] | [19]
inactive: all other assays above
